Source: PubChem BioAssay (National Center for Advancing Translational Sciences (NCATS))
Sampled rows, rich in hits. Any-hit rate of the full collection: about 19%.
IL-1B inflam inh – qHTS for Inhibitors of Inflammasome Signaling: IL-1-beta AlphaLISA Primary Screen; 360,000 tested, 4.7% active; THP-1 LPS/ATP IL-1B secretion, AlphaLISA, 16 h; stronger effect = lower value; activity change, % at 57.5 µM; in the data active means activity change below about -50%; inconclusive means mostly about -30% to -49%
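Secreted IL-1B measured by AlphaLISA bead assay after 16 h compound exposure of THP-1 cells; compounds (final up to 57.5 uM) added 1 h before LPS (250 ng/mL) and ATP (1.25 mM) stimulation; lower signal means less secretion.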
DT40 TDP1 CPT – qHTS for Inhibitors of human tyrosyl-DNA phosphodiesterase 1 (TDP1): qHTS in cells in presence of CPT; chicken DT40 Tdp1-/-;hTDP1 cells + 20 nM CPT, ATP luminescence, 48 h; Potency, µM (highest dose often 46.2 µM), for inactives: at the top dose activity change, negative = growth inhibition, most hits filed as inhibitors; 420,000 tested, 12% active; further: potency means the concentration at half of the fitted maximal effect; nearly all actives have a fitted effect of over 55% in size
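Chicken DT40 Tdp1-/- cells complemented with human TDP1, 400 cells/well, exposed to compounds plus 20 nM camptothecin for at least 48 h at 37 C; viability read as ATP content by CellTiter-Glo luminescence.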
HT1080 IDH1KD tx – qHTS for induction of synthetic lethality in tumor cells producing 2HG: qHTS for the HT-1080-IDH1KD cell line | AID 686971, 2013 | HT-1080 IDH1 knockdown viability, ATP luminescence, 48 h | Potency, µM (series often up to 46.1 µM), without a hit: at the top dose activity, negative = toxicity, usual class: cytotoxic | 360,000 tested, 2% active;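 further: potency means the concentration at half of the fitted maximal effect; 0% = DMSO wells and -100% = cell-free medium wells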
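Luminescent ATP read-out (CellTiter-Glo, 10 min at room temperature) after 48 h compound exposure at 37 °C gave viability of IDH1-knockdown HT-1080 cells. Activity was normalised to DMSO and cell-free wells, then fitted as concentration-response curves.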
HT1080NT lethal – qHTS for induction of synthetic lethality in tumor cells producing 2HG: qHTS for the HT-1080-NT fibrosarcoma cell line; Potency, µM (top dose mostly 46.1 µM), for the others: top-dose activity, negative = less viability, most hits filed as cytotoxic; HT-1080-NT fibrosarcoma viability, CellTiter-Glo ATP luminescence, 48 h; AID 686970, 2013; 360,000 tested, 1.6% active;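 further: NT is the 2HG producing partner of a matched IDH1 knockdown line; potency means the concentration at half of the fitted maximal effect; 0% = DMSO-treated cells and -100% = media-only wells without cells; nearly all actives have a fitted effect of over 55% in size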
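HT-1080-NT; 750 cells/well; 5% FBS RPMI; 48 h compound, 37 degrees C; CellTiter-Glo luminescence; curve fitting and curve-class assignment.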
TDP1 cell noCPT – qHTS for Inhibitors of human tyrosyl-DNA phosphodiesterase 1 (TDP1): qHTS in cells in absence of CPT | AID 686978, 2013 | Potency, µM (series often up to 46.2 µM), without a hit: at the highest dose activity change, negative = growth inhibition, hits mostly inhibitors | 420,000 tested, 15% active | DT40 Tdp1-/- hTDP1 cells, no CPT, ATP luminescence, 48 h; further: potency means the concentration at half of the fitted maximal effect; nearly all actives have a fitted effect of over 55% in size
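Growth kinetics read by CellTiter-Glo luminescence after ≥48 hr at 37 °C. Cells: DT40 Tdp1-/- stably carrying human TDP1, 400 per well, compound exposure in the absence of CPT (DMSO vehicle).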
Starred values were filed as active, the others as inactive; u = inconclusive; x = no result shown; [ ] = another dose, or the depositor's remark. Unless noted, the call rests on the fitted dose curve; in most records, active means well fitted curve in the direction sought with a large enough effect; inconclusive means small, poorly fitted or top-dose-only effect, or another doubt; inactive means no such curve, though single readings can be large; an effect the other way counts as inactive or inconclusive. Unless noted, on the % scale 0 is the no-effect control and ±100 the full control effect.

SMILES	IL-1B inflam inh	DT40 TDP1 CPT	HT1080 IDH1KD tx	HT1080NT lethal	TDP1 cell noCPT
COc1ccc2c(c1)c1c(c(=O)n(-c3ccccc3C)c(=O)n1CC(=O)Nc1c(C)cccc1C)n2C	x	7.3µM*	x	x	9.2µM*
COc1ccc(C2Nc3ccc(NC(C)=O)cc3C(=O)N2Cc2ccccc2)cc1COc1ccc(NC(C)=O)cc1 (stereo unspecified)	x	u	14%	11%	18µM*
O=[N+]([O-])c1ccc(N2CCN(C(=S)Nc3cccc(F)c3)CC2)cc1	-20	8.2µM*	-20%	-1%	9.2µM*
CCOc1ccc(OCCCC(=O)NNC(=O)c2ccncc2)cc1	7	10%	10%	4%	4%
CNC(=O)N(O)C1N(/N=C/c2ccc(N(C)C)cc2)C(=S)SC1(C)C (stereo unspecified)	10	13%	10%	8%	4%
NC(=O)c1cccc(-c2ccnc3c2CC(C(=O)Nc2ccc(Cl)cc2)O3)c1 (stereo unspecified)	-3	23µM*	u	u	13µM*
Cc1ccnc(SCCn2c(N3CCC(C)CC3)nc3c2c(=O)n(C)c(=O)n3C)n1	48	u	4%	-1%[9.24 µM]	23µM*
CCc1nnc(SCC(=O)Nc2ccc(OC)c(OC)c2)c2cc3occc3n12	x	-1%	x	x	-22%
CC1(C(=O)Nc2cccc3c2CCCC3)CCN1C(=O)CCC1CCCC1 (stereo unspecified)	15	21µM*	1%	12%	u
O=C(Nc1ccncc1)c1cc(-c2ccccn2)nc2ccccc12	53	12%	-22%	-4%	-18%
Cc1c(C(N)=O)nnn1-c1ccc(Br)cc1	x	9%	x	x	-12%
CN(C)C(=O)CCSc1nnc(-c2ccncc2)o1	21	2%	6%	5%	1%
Cc1cc(F)ccc1S(=O)(=O)Nc1cc2c(C(=O)O)c(C)oc2c2ccccc12	x	15%	x	x	-1%
CC(C)N(CCO)Cc1nc(C(c2ccccc2)c2ccccc2)no1	-18	-35%	-5%	-3%	u
CC(=Nc1ccccc1C(F)(F)F)c1ccncc1	0	1%	11%	17%	-4%
CCOC(=O)c1ccc(NC(=O)CCS(=O)(=O)c2ccc(Br)s2)cc1	19	u	-4%	-2%	18µM*
COc1ccc(-c2nn(-c3ccccc3)cc2/C=N/Nc2ccc3ccccc3n2)cc1OC	-25	3.3µM*	-2%	-4%	4.1µM*
CCOc1ccc(S(=O)(=O)Nc2ccc(C(=O)NCCCN3CCOCC3)cc2)cc1	11	-6%	4%	12%	-5%
CC(NC(=O)CSc1ncccc1C(=O)O)C1CC2CCC1C2 (stereo unspecified)	90	-14%	15%	9%	3%
O=C(COc1ccc(Br)cc1CNCCCN1CCOCC1)Nc1ccccc1	-70*	16µM*	u	-29%	21µM*
Cc1ccc(C(=O)NNCC(=O)Nc2ccc(Cl)cc2F)cc1	-2	-2%	-3%	-2%	-29%
O=C(CCc1nnc(-c2ccc(-c3ccccc3)cc2)o1)N1CCCCC1	-1	u	-10%	-15%	21µM*
COc1ccc(C(=O)N(C)CCCC2CCCC2)cc1OC1CCN(C(C)=O)CC1	2	u	-5%	0%	16µM*
O=C(NCc1ccccc1)C(=O)NCC1COc2ccccc2O1 (stereo unspecified)	64	2.9µM*	10µM*	16µM*	2.6µM*
CC1(C)CC2CC(C)(CN2C(=S)NC(=O)c2ccccc2Cl)C1 (stereo unspecified)	17	u	-14%	-3%	18µM*
SMILES	IL-1B inflam inh	DT40 TDP1 CPT	HT1080 IDH1KD tx	HT1080NT lethal	TDP1 cell noCPT
Cc1ccc(N(CC(=O)NC2CCCCC2)S(=O)(=O)c2c(C)nn(C)c2C)cc1	4	-2%	27%	14%	5%
CN(C)c1ccc(-c2nc(Nc3ccncc3)c3ccccc3n2)cc1	x	9.2µM*	x	x	5.8µM*
COCCNC(=O)c1ccc(CS(=O)(=O)c2ccc(Cl)cc2)o1	19	-4%	9%	8%	3%
CC1CCCC(C)N1C(=O)c1ccc(S(=O)(=O)NCc2ccco2)cc1 (stereo unspecified)	31	u	-7%	-3%	23µM*
COc1cccc(NC(=O)c2ncc(Cl)c(Cl)c2Cl)c1	-15	7.3µM*	u	u	5.2µM*
COc1ccc(C2CC(c3ccc(OC)cc3O)=NN2C(=O)c2ccccc2)cc1 (stereo unspecified)	-11	21µM*	-15%	-10%	21µM*
Cc1cc(C)c(S(=O)(=O)N2CCN=C2c2ccccc2)c(C)c1	20	u	1%	-3%	16µM*
O=C(Cc1ccccc1Cl)Nc1cccc(S(=O)(=O)N2CCCCCC2)c1	-52*	-7%	0%	-17%	-6%
COc1ccc(-c2csc(NC(=O)CSc3nnc(Nc4ccccc4C)s3)n2)cc1	20	6.5µM*	21µM*	21µM*	6.5µM*
COc1ccc(-c2nn(C)c(=O)c3ccccc23)cc1CNC(=O)c1ccco1	-18	u	-14%	-12%	u
CCN(CC)c1ccc(/C=C(/C#N)c2nc3ccc(C)cc3[nH]2)c(OC(C)C)c1	u	15µM*	-30%	u	21µM*
COc1ccc(NC(=O)C/C(C)=N/NC(=O)C(=O)Nc2cccc(Cl)c2C)c(OC)c1	-8	-18%	20%	12%	-22%
CC(C)C[C@H]1CN([C@@H](Cc2ccc(O)cc2)CN2CCC[C@@H]2CN2C(=S)NC[C@@H]2Cc2ccccc2)C(=S)N1CCc1ccccc1	-27	6.5µM*	-8%	-11%	6.5µM*
COc1ccccc1-c1ncn(Cc2cccc(-c3ccccc3)c2)c1-c1cc(C)cc(C)c1	x	u	u	u	15µM*
Cc1ccc(C(=O)Nc2c3c(nn2C(C)(C)C)CS(=O)(=O)C3)cc1[N+](=O)[O-]	-21	-7%	12%	8%	14%
CCOC(=O)CC(=O)CSc1nc2c(sc(=S)n2-c2ccc(OCC)cc2)c(=O)[nH]1	-53*	-11%	-28%	u	u
O=C(NC1CCCCCC1)c1ccc(Cl)c(S(=O)(=O)N2CCOCC2)c1	-9	u	10%	14%	29µM*
COc1cccc(NC2=C(NCCO)C(=O)c3ccccc3C2=O)c1	-74*	u	u	u	u
CC(C)c1ccccc1OCCNC(=O)c1cccnc1	2	18µM*	-1%	8%	21µM*
COc1ccc(/C=N/NC(=O)CC(=O)NC2CCCCC2)cc1	26	3%	-2%	10%	-5%
COc1ccc(NC(=O)c2ccc(NC(=O)CN3CCN(c4ccccc4)CC3)cc2)cc1	0	-1%	0%	-1%	-1%
